Results filed as inconclusive are left out. The source made the active and inactive calls. Calls follow the shape of the dose curve; as a rule, active = well fitted inhibition curve with a large enough effect; inconclusive = small, poorly fitted or top-dose-only effect; inactive = no such curve, though single readings can be large or run the other way.
Assay: qHTS for Inhibitors of ATXN expression: Validation (AID 588378); also: nearly all actives have a fitted effect of over 75% in size
Details: cell-based ATXN2 expression reporter assay, luminescence; series mostly up to 57.1 µM; activity change, negative = inhibition: at the top concentration
Excerpt: Spinocerebellar ataxia type 2 (SCA2) is a multisystem neurodegenerative disease caused by a dominantly-acting mutation leading to expansion of a polyQ domain in the ataxin-2 protein (ATXN2). SCA2 patients develop progressive ataxia and later lose function in other neuronal systems. Prominent parkinsonian signs develop in some patients. Similar to many neurodegenerative disorders, no symptomatic or disease-modifying treatments are known.
The primary objective of project is to identify compounds inhibiting ATXN2 expression and to test them for efficacy in SCA2 mouse models. To this end, in a collaboration between Dr. Daniel Scoles and scientists at NCGC, a cell-based assay adapted to high-throughput screening has been developed to screen the NIH Molecular Libraries Small Molecule Repository (MLSMR).
NIH Chemical Genomics Center [NCGC]
NIH Molecular Libraries Probe Centers Network [MLPCN]
Assay Submitter (PI): Stefan Pulst and Daniel Scoles, University of Utah
4 ul of HEK293-ATXN2-FFLuc cell suspension (TBD cells/microL in phenol-red free DMEM) are dispensed into Greiner white solid bottom 1536-well assay plates, yielding a final well density of TBD cells/well. Plates are incubated for 2 hrs at 37 degrees C in 5% humidified CO2 to allow cell attachment. Compounds are then transferred via Kalypsys pin tool equipped with 1536-pin array (10nl slotted pins, V&P Scientific, San Diego, CA). In addition, duplicate serial dilutions of the control compounds ChemBridge 5553825, a previously identified ATXN2 expression inhibitor, and a known luciferase inhibitor, are pin-transferred. After incubation at 37 degrees C in 5% humidified CO2 for 24 hrs, CellTiter-Fluor reagent (1 ul) (Promega, Madison, WI) is then added and plates are incubated for 30 minutes, before being transferred to a ViewLux high-throughput CCD imager (PerkinElmer), wherein single end-point fluorescence measurements are acquired using the 405 nm excitation/525 nm emission filter set to assess cell viability. Next, Bright-Glo luciferase substrate detection reagent (3 ul) (Promega, Madison, WI) is added to each well and incubated for an additional 5 minutes. Luminescence is then measured on the ViewLux imager equipped with a clear emission filter using a 2 sec exposure.
% is scaled to controls: 0 for no effect and ±100 for the full control effect; potency is read from the fitted curve at half-maximal effect.

Row | SMILES | activity change, negative = inhibition | Potency
1 | CC[C@@H](CO)NC(=O)[C@@H]1C=C2c3cccc4[nH]cc(c34)C[C@H]2N(C)C1 | -21% (inactive) | –
2 | O=C1NCN(c2ccccc2)C12CCN(CC1COc3ccccc3O1)CC2 (stereo unspecified) | -7.5% (inactive) | –
3 | c1ccc(C2CC2)c(OCC2=NCCN2)c1 | -19.4% (inactive) | –
4 | CCCN1CCC[C@@H]2Cc3nc(N)ncc3C[C@H]21 | -2.34% (inactive) | –
5 | CNCC(O)c1ccc(O)cc1 (stereo unspecified) | -6.71% (inactive) | –
6 | Cc1cccc(C)c1NC(=O)CN1CCCC1=O | -6.04% (inactive) | –
7 | CC(O)(CS(=O)(=O)c1ccc(F)cc1)C(=O)Nc1ccc(C#N)c(C(F)(F)F)c1 (stereo unspecified) | -18.3% (inactive) | –
8 | CNCCC(Oc1ccc(C(F)(F)F)cc1)c1ccccc1 (stereo unspecified) | – | 14.1 µM (active)
9 | CC(=O)[C@H]1CC[C@H]2[C@@H]3CC[C@H]4C[C@H](O)CC[C@]4(C)[C@H]3C(=O)C[C@]12C | -16.9% (inactive) | –
10 | CCCN1CCC[C@@H]2Cc3[nH]ncc3C[C@H]21 | – | inactive
11 | Nc1ccncc1 | -6% (inactive) | –
12 | CC[C@@H](CO)NC(=O)[C@@H]1C=C2c3cccc4c3c(cn4C)C[C@H]2N(C)C1 | -12.5% (inactive) | –
13 | CCC1(C2=NCCN2)Cc2ccccc2O1 (stereo unspecified) | -1.04% (inactive) | –
14 | C[C@@H]1O[C@@H](O[C@H]2C[C@@H](O)[C@]3(CO)[C@H]4[C@H](O)C[C@]5(C)[C@@H](C6=CC(=O)OC6)CC[C@]5(O)[C@@H]4CC[C@]3(O)C2)[C@H](O)[C@H](O)[C@H]1O | -92.7% (inactive) | –
15 | Cc1cc2c(C(C)C)c(O)c(O)c(C=O)c2c(O)c1-c1c(C)cc2c(C(C)C)c(O)c(O)c(C=O)c2c1O | – | 7.08 µM (active)
16 | N#CC(C#N)=Cc1ccc(O)c(O)c1 | -11.5% (inactive) | –

Row | SMILES | activity change, negative = inhibition | Potency
17 | NN=C(N)N | – | inactive
18 | CCCC(C)(COC(N)=O)COC(=O)NC(C)C (stereo unspecified) | -6.98% (inactive) | –
19 | COc1ccc(C(CN(C)C)C2(O)CCCCC2)cc1 (stereo unspecified) | -18.4% (inactive) | –
20 | Fc1ccc(C(OCCN2CCN(CCCc3ccccc3)CC2)c2ccc(F)cc2)cc1 | – | 20 µM (active)
21 | NCC1(CC(=O)O)CCCCC1 | 9.24% (inactive) | –
22 | Cc1c(OCC(F)(F)F)ccnc1CS(=O)c1nc2ccccc2[nH]1 (stereo unspecified) | 36.9% (inactive) | –
23 | CC(C)=CCOc1c2occc2cc2ccc(=O)oc12 | -8.14% (inactive) | –
24 | NCC(O)c1ccc(O)cc1 (stereo unspecified) | -12.7% (inactive) | –
25 | Cc1cccc(C)c1NC1=NCCCS1 | -16% (inactive) | –
26 | O=c1[nH]c2ccccc2n1C1CCN(CCCC(c2ccc(F)cc2)c2ccc(F)cc2)CC1 | -12.2% (inactive) | –
27 | COc1ccccc1N1CCNCC1 | -16% (inactive) | –
28 | NCC(CC(=O)O)c1ccc(Cl)cc1 (stereo unspecified) | 1.1% (inactive) | –
29 | CC(=O)[C@H]1CC[C@H]2[C@@H]3CC[C@H]4C[C@](C)(O)CC[C@]4(C)[C@H]3CC[C@]12C | -4.51% (inactive) | –
30 | Cc1ccc(S(=O)(=O)N[C@@H](CCCCN)C(=O)CCl)cc1 | 53.1% (inactive) | –
31 | Cc1ncc(CNC(=O)N(CCCl)N=O)c(N)n1 | -3.57% (inactive) | –

— PubChem BioAssay (NCATS)
